The assay can be described thus: cell-free HIV fusion peptide-binding blockers – biochemical, uHTS, fluorescence dequenching, primary screen (AID 1986). The settings on record: 30 min, stronger effect = higher value.
Where [1] appears, read: measured here: repeat confirmation average inhibition, at 18.6 µM.

SMILES strings stand for the structures. In all, about 290,000 compounds went through this assay and about 890 (0.31%) were called active. Cut-off read from the data, not from the text of the source: active = inhibition mostly above about 52% (no sharp cut-off); inactive = mostly below about 76%. Only a selection was taken, and actives are over-represented in it overall.

As for `CN1CCN(c2ccc([N+](=O)[O-])c(SCCO)c2)CC1`, the inhibition (at 20 µM) is -0.1% (inactive). Same read-out and setting: under `COCCOC(=O)C1=C(C)OC(N)=C(C(=O)OC)C12C(=O)Nc1ccccc12` (stereo unspecified) stands -2% (inactive); under `O=C1NC(=O)N(c2ccc(F)cc2)C(=O)/C1=C/c1ccc2c(c1)CCCN2Cc1ccccc1`, 56.3% (active); under `Cc1cccc(N=Nc2ccc(N(C)C)cc2)c1`, -1.7% (inactive). On the same count and under the same terms, under `COc1cccc(C(=O)C2CCCN(C3CCOCC3)C2)c1` (stereo unspecified) stands 0.4% (inactive); under `NCCc1c[nH]c2ccc(OCc3ccccc3)cc12`, -1.2% (inactive). Consider `C=CCn1c(O)c(C(C)=NCCCn2ccnc2)c(=O)[nH]c1=O`, for which the inhibition (at 20 µM) was 0.6% (inactive). Take `CN1CCC(=O)N(CCN=[N+]=[N-])CC1`: the inhibition (at 20 µM) was 1.6% (inactive). As for `CCOc1ccc(N2C(=O)/C(=C/c3ccco3)C(=O)NC2=S)cc1`, the inhibition (at 20 µM) is 31.9% (inactive). Still for that read-out and setting: under `C=C1N2CCC(CC2)C1(O)c1ccccc1C` (stereo unspecified) stands 1.2% (inactive); under `CCN(CC)c1ccc(CN(C)CCc2ccc(OC)c(OC)c2)cc1`, 0.5% (inactive); under `COc1cccc(N2C(=O)NC(=O)/C(=C/c3ccc([N+](=O)[O-])s3)C2=O)c1`, 45.2% (inactive). Same read-out and setting: for `O=C1NC(=O)N(Cc2ccco2)C(=O)/C1=C/C=C/c1ccco1` the value was 83.8% (active); for `Fc1ccccc1N1CCN(Cc2c(F)cccc2F)CC1`, -0.2% (inactive); for `CNCCc1ccc(OC)c(OC)c1`, -0.5% (inactive).

On to `O=C(C(Cc1ccccc1)NS(=O)(=O)c1ccc(F)cc1)N1CCC2(CC1)OCCO2` (stereo unspecified), for which the inhibition (at 20 µM) is 3.1% (inactive). Regarding `CN1C(=O)C(=Cc2sc(=O)n(-c3ccccc3)c2N2CCCCC2)C(=O)N(C)C1=O`, the inhibition runs as follows: (at 20 µM) 68.2% (active); under setting [1], 87.3%. As for `Cn1cc(C=C(C#N)C#N)c2ccccc21`, the inhibition (at 20 µM) is 72.4% (active) and the inhibition under setting [1] is 90.2%. `COc1ccc(OC(=O)N(C)C)c(CN(C)C)c1`: the inhibition (at 20 µM) is 0.5% (inactive). Still for that read-out and setting: under `Cc1cc(C)nc(N2Cc3ccccc3C2=N)n1` stands -3.6% (inactive); under `Cc1cc(Cl)ccc1C(=O)C1CCCN(Cc2ccon2)C1` (stereo unspecified), -1.3% (inactive). For the molecule `COc1cc(C)c(CN2CC=C(c3ccc(F)cc3)CC2)cc1C`, under “at 20 µM”, the inhibition was -1.1% (inactive). With `Cc1cc(/C=C2/C(=O)NC(=O)N(Cc3ccco3)C2=O)c(C)n1-c1ccccc1`, the inhibition (at 20 µM) was 92.7% (inactive) and the inhibition under setting [1] was found to be 2.6%. As to `O=C(N=Nc1c(O)[nH]c(=O)[nH]c1=O)C1COc2cc3ccccc3cc2O1` (stereo unspecified), under “at 20 µM”, the inhibition was 4.2% (inactive). Take `Cc1cc2c(C(C)C)c(O)c(O)c(C=O)c2c(O)c1-c1c(C)cc2c(C(C)C)c(O)c(O)c(C=O)c2c1O`: the inhibition (at 20 µM) is 65.7% (active). Still for that read-out and setting: under `Cn1cccc1/C=C1\C(=O)NC(=O)N(Cc2ccco2)C1=O` stands 30.6% (inactive); under `c1cc(CCN2CCCC2)ccn1`, 1.8% (inactive); under `COc1ccc(CN2CCN(c3ccccc3)CC2)c(C)c1C`, -1.3% (inactive). For the molecule `CCOC(=O)c1c(/N=C/C2C(=O)NC(=S)NC2=O)sc(C)c1C`, the inhibition (at 20 µM) is 30.3% (inactive). On the same count and under the same terms, under `O=c1c2ccccc2nc(Cc2ccccc2)n1-c1cccc(O)c1` stands -1% (inactive); under `CCN(CC)c1ccc(/C=C2\C(=O)NC(=O)N(Cc3ccco3)C2=O)cc1`, 84.3% (active).

Turning to `COc1ccc(/C=C2/C(=O)N(Cc3ccco3)C(=O)N(C(C)C)C2=O)cc1`, the inhibition (at 20 µM) was 9% (inactive). With `O=C(C1CCCN(S(=O)(=O)c2cccc3nsnc23)C1)N1CCC2(CC1)OCCO2` (stereo unspecified), the inhibition (at 20 µM) was -1.1% (inactive).

One may read the inhibition as the drop in the measured response relative to a control, in per cent.

For the origin of these results see PubChem BioAssay AID1986 (Sanford-Burnham Center for Chemical Genomics, 2009).
